Screening data deposited in PubChem BioAssay by several laboratories.
Calb FLC: C. albicans growth inhibition with fluconazole, primary screen, CaCi-2 strain, Alamar Blue fluorescence; C. albicans CaCi-2 (fluconazole-resistant clinical isolate) + fluconazole, 48 h; growth inhibition, % (no concentration beside the values); actives 0.57% (n = 300,000);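 active = growth inhibition above about 58% in most replicates, limit read from the data, passing the limit was not always enough; inconclusive = exactly half the replicates above a set limit; inactive = most replicates below a set limit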;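 also: all wells also contain fluconazole at 8 µg/ml as a sub-toxic cotreatment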
phage Ecoli inh: growth loss of phage-infected E. coli, primary screen, RecBCD inhibitor project, absorbance, with phage, HTS; inhibition, % at 11.9 µM; actives 0.26% (n = 360,000); in the data active = inhibition above about 11%
AddAB inh: growth inhibition of E. coli expressing H. pylori AddAB, primary screen, AddAB inhibitor project, absorbance; inhibition, % at 11.9 µM; actives 0.29% (n = 330,000); AID 435030, 2010; in the data active = inhibition above about 12%
E coli growth-1: E. coli growth inhibition, primary screen, OD600; Escherichia coli growth, 23 h; active compounds read low; OD600 absorbance (concentration not given with the values); actives 0.21% (n = 330,000);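 active = OD600 absorbance below the run mean of sample wells minus 3.6 SD, in any replicate, cut at about 0.56 in these data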
Tat transport: E. coli Tat export inhibitors, primary screen, MC4100, TorA-mCherry reporter, fluorescence, single point; inhibition, % at 10 µM; actives 0.036% (n = 340,000); AID 488895, 2010;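 active = mean replicate inhibition at least 50% and at least half of replicates individually reaching 50%; inconclusive = only one of the two criteria met; inactive = neither criterion met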;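 also: exported cargo escapes ClpAP degradation while cytoplasmic cargo is degraded and loses fluorescence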
E coli growth-2: E. coli V3065 growth inhibition, primary screen, counter-screen for AddAB inhibitor project, absorbance, OD600 | 18 h | inhibition, % at 11.9 µM | actives 0.27% (n = 330,000) | AID 449728, 2010;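 active = inhibition above the campaign's mean inhibition across all tested compounds plus 3 SD, cut at about 9.9% in these data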;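 also: uninfected addAB+ strain grown without phage in ampicillin broth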
AddAB confirm: growth loss of phage-infected E. coli expressing H. pylori AddAB, confirmation, AddAB inhibitor project, absorbance, E. coli V3065, T4 phage, triplicate. actives 64% (n = 880). inhibition, % at 11.9 µM. shares compounds with AddAB inh. OD; T4 phage with gene 2 nonsense mutations;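 active = mean inhibition above a set limit taken from the earlier primary screen, cut at about 13% in these data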;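 also: higher means less bacterial growth since AddAB block lets phage replicate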
RecBCD counter: growth loss of RecBCD+ E. coli with mutant T4 phage, counter-screen for AddAB inhibitor project, absorbance, V66 E. coli; shares compounds with AddAB inh; OD growth; inhibition, % at 11.9 µM; actives 73% (n = 880);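 active = mean inhibition above the mean of solvent-only control wells plus 3 SD, cut at about 4% in these data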;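 also: optical density read after an 18 h incubation at 37 °C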
bact viab count: bacterial viability inhibition counter-screen, confirmation, counter-screen for AddAB inhibitor project, absorbance; shares compounds with AddAB inh; absorbance (AddAB counterscreen); inhibition, % at 11.9 µM; actives 35% (n = 880); AID 488956, 2010; in the data active = inhibition above about 25%
Hits are given with their value. Only some compounds are listed: those with a hit (about 0.9% of all), similar ones and a draw of the others.

Results for COc1ccccc1NC(=O)c1ccc([N+](=O)[O-])o1 ?
Calb FLC: inactive; phage Ecoli inh: inactive; AddAB inh: 30.3; E coli growth-1: 0.494; E coli growth-2: 23.9; AddAB confirm: 98.0; RecBCD counter: 13.5; bact viab count: 43.2

What do the screens show for `CCCCCCCCCCn1ccc(=N)cc1`?
Calb FLC: 108.0; phage Ecoli inh: inactive; AddAB inh: 14.2; E coli growth-1: 0.448; Tat transport: inactive; E coli growth-2: inactive; AddAB confirm: inactive; RecBCD counter: 4.3; bact viab count: inactive

How did Cc1ccccc1N(CC(=O)NN=Cc1ccc(Cl)cc1)C(=O)c1ccccc1 do in these assays?
E coli growth-1: inactive

What do the screens show for `CN(C)c1nc(NCc2ccccc2)nc(NN=Cc2ccccc2F)n1`?
E coli growth-1: inactive

How did CCn1cc(C(=O)NCc2cccc(F)c2)c(=O)c2cc(F)c(N3CCN(C(=O)c4ccco4)CC3)cc21 do in these assays?
Calb FLC: inactive; phage Ecoli inh: inactive; AddAB inh: 94.8; E coli growth-1: 0.408; Tat transport: inactive; E coli growth-2: 70.0; AddAB confirm: 97.7; RecBCD counter: inactive; bact viab count: 61.9

How did CN(CCNC(=O)CCCOc1cc(=O)n(C)c2ccccc12)Cc1ccccc1 do in these assays?
Calb FLC: inconclusive; phage Ecoli inh: inactive; AddAB inh: inactive; E coli growth-1: inactive; Tat transport: inactive; E coli growth-2: inactive

Results for O=C1C=C(c2ccc(Oc3ccccc3)cc2)CC(c2ccc(Cl)cc2)C1 (stereo not drawn) ?
E coli growth-1: inactive

What do the screens show for `Cn1c(/C=C/c2ccc([N+](=O)[O-])o2)nc2ccccc2c1=O`?
Calb FLC: inactive; AddAB inh: 62.8; E coli growth-1: 0.442; Tat transport: inactive; E coli growth-2: 79.1; AddAB confirm: 99.2; RecBCD counter: 28.9; bact viab count: 100.0

What do the screens show for `COc1ccc(-c2nc(-c3ccccc3)nc(Cl)c2C#N)cc1`?
Calb FLC: inactive; phage Ecoli inh: inactive; AddAB inh: inactive; E coli growth-1: inactive; Tat transport: inactive; E coli growth-2: inactive

How did CCOc1ccc2ccc(OCC)c(C=Nn3cnnc3)c2c1 do in these assays?
E coli growth-1: inactive

Results for CC(=NNC(=O)c1ccc(Cn2cccn2)o1)c1cccc(NC(=O)c2ccncc2)c1 ?
E coli growth-1: inactive

How did O=C(COC(=O)COc1ccccc1)Nc1ncc([N+](=O)[O-])s1 do in these assays?
phage Ecoli inh: inactive; AddAB inh: 13.0; E coli growth-1: inactive; Tat transport: inactive; E coli growth-2: inactive; AddAB confirm: 33.4; RecBCD counter: 5.7; bact viab count: inactive

How did O=C(CN1CCN(Cc2ccccc2)CC1)NN=C/C=C/c1ccco1 do in these assays?
E coli growth-1: inactive

How did COc1cccc(/C=N/Nc2cc(-n3nc(C)cc3-c3ccccc3)ncn2)c1O do in these assays?
Calb FLC: 81.6; phage Ecoli inh: inactive; AddAB inh: 18.4; Tat transport: inactive; E coli growth-2: 16.9; AddAB confirm: inactive; RecBCD counter: 8.8; bact viab count: inactive

What do the screens show for `CCNc1c([N+](=O)[O-])c(=O)oc2ccccc12`?
Calb FLC: inactive; phage Ecoli inh: inactive; AddAB inh: 12.6; E coli growth-1: inactive; Tat transport: inactive; E coli growth-2: inactive; AddAB confirm: 29.2; RecBCD counter: inactive; bact viab count: inactive

Results for CC(=NN=C(N)N)c1ccc(Cl)cc1 ?
E coli growth-1: inactive

Results for COc1ccc(NS(=O)(=O)c2cccc(NC(=NS(=O)(=O)c3ccccc3)c3ccc(F)cc3)c2)cc1 ?
E coli growth-1: inactive

How did Cc1cc(N/N=C/c2ccc([N+](=O)[O-])o2)nc2ccccc12 do in these assays?
Calb FLC: inactive; phage Ecoli inh: inactive; AddAB inh: 49.6; Tat transport: inactive; E coli growth-2: 32.4; AddAB confirm: 43.2; RecBCD counter: 4.9; bact viab count: inactive

Results for CCOc1cc(N)c(Cl)cc1C(=O)NCC1CN(Cc2ccc(F)cc2)CCO1 (stereo not drawn) ?
Calb FLC: inactive; phage Ecoli inh: inactive; AddAB inh: 98.6; E coli growth-1: 0.0635; Tat transport: inactive; E coli growth-2: 92.5; AddAB confirm: 101.0; RecBCD counter: 11.6; bact viab count: 97.9

How did COCc1ccccc1C1=CC(=O)CC(c2ccc(F)cc2)C1 (stereo not drawn) do in these assays?
E coli growth-1: inactive

Results for O=C(NCc1cccs1)C1CCN(S(=O)(=O)c2cccc3cccnc23)CC1 ?
Calb FLC: inactive; phage Ecoli inh: inactive; AddAB inh: 17.4; E coli growth-1: inactive; Tat transport: inactive; E coli growth-2: inactive; AddAB confirm: inactive; RecBCD counter: inactive; bact viab count: inactive

Results for CC1CN(C(C)CO)C(=O)c2cc(NS(=O)(=O)c3ccc(F)cc3)ccc2OC1CN(C)S(=O)(=O)c1cccs1 (stereo not drawn) ?
E coli growth-1: inactive

What do the screens show for `O=C(O)[C@H](O)[C@@H](O)C(=O)O`?
phage Ecoli inh: inactive; AddAB inh: 24.7; E coli growth-1: inactive; Tat transport: inactive; E coli growth-2: inactive; AddAB confirm: inactive; RecBCD counter: inactive; bact viab count: inactive

Results for O=c1oc2ccccc2c(NC(c2ccccc2)c2ccccc2)c1[N+](=O)[O-] ?
Calb FLC: inactive; phage Ecoli inh: inactive; AddAB inh: 39.0; E coli growth-1: inactive; Tat transport: inactive; E coli growth-2: inactive; AddAB confirm: 101.2; RecBCD counter: 5.3; bact viab count: inactive

What do the screens show for `O=C(Nc1ccc(NC(=O)c2cccs2)cc1)c1cccs1`?
Calb FLC: inconclusive; phage Ecoli inh: inactive; AddAB inh: inactive; E coli growth-1: inactive; Tat transport: inactive; E coli growth-2: inactive

What do the screens show for `CCN1/C(=C/C=C/C=C/C=C/c2sc3ccccc3[n+]2CC)Sc2ccccc21`?
Calb FLC: inactive; phage Ecoli inh: inactive; AddAB inh: inactive; E coli growth-1: inactive; Tat transport: inactive; E coli growth-2: inactive
